Results on 63 compounds are retold here after PubChem BioAssay AID1220 (Sanford-Burnham Center for Chemical Genomics, 2008).

Out of some 190,000 compounds screened, about 1,300 (0.68%) were called active. Rule as the data show it: active = inhibition above about 50%; inactive = the rest. Many of the other results were omitted from the sample, so actives are more common in it than they were.

As a reminder, the inhibition is the drop in the measured response relative to a control, in per cent.

Mannose-6-phosphate isomerase (Homo sapiens), sequence (P34949 whole entry, looked up): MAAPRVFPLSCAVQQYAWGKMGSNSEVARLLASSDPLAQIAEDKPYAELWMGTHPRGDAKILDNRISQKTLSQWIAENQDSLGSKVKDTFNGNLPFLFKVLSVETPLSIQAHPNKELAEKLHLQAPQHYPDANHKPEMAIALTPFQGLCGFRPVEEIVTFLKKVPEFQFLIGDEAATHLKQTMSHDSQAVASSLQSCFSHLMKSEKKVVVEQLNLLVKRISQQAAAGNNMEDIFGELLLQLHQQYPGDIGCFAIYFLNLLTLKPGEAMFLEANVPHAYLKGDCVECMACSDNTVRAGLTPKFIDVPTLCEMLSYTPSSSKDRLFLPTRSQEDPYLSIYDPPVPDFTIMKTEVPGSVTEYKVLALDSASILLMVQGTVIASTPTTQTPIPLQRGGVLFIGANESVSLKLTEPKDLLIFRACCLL

This experiment addresses Mannose-6-phosphate isomerase (Homo sapiens) (UniProt P34949). As to the kind of experiment: human PMI inhibitors, high substrate, primary screen, biochemical, fluorescence intensity, high mannose 6-phosphate (AID 1220). The note with it: recombinant PMI enzyme, coupled fluorescence intensity; at 20 µM; hits give high values.
As to `CCCCn1c(NS(=O)(=O)c2ccccc2)c(C(=O)OCC)c2nc3ccccc3nc21`, the inhibition is 42.5% (inactive).

For `O=c1[nH]c(O)c(N=Nc2ccc([N+](=O)[O-])cc2)c(=O)[nH]1`, the inhibition was -7.5% (inactive). With `O=[N+]([O-])c1ccc(NCCCN2CCOCC2)c2ncccc12`, the inhibition was 57.5% (active). Next, `CCCCn1c(NS(=O)(=O)c2ccc(C)cc2)c(C(=O)OCC)c2nc3ccccc3nc21`: 52.3% (active). Next, `O=C1C(=O)c2cccc3cccc1c23`: 44.3% (inactive); `Cc1ccccc1NC1(C#N)CCCCC1`: -0.6% (inactive).

For `COc1ccc(-c2nc3ccccc3c(=O)n2-c2cccnc2)cc1`, the inhibition is -2.9% (inactive). Next, `Cc1cc(=O)n(-c2ccccc2)n1-c1ccccc1`: -4.7% (inactive); `O=C1/C(=C/c2ccc3c(c2)OCO3)N2CCC1CC2`: -2.8% (inactive). In the case of `CN(C)C(=O)Oc1ccc(-c2nnco2)cc1`, the inhibition was 2.3% (inactive). With `CCn1nc(/C=C/c2ccccc2)nc2c(=O)n(C)c(=O)nc1-2`, the inhibition was 46.6% (inactive). Next, `O=C(Nc1ccc2c(c1)OCO2)c1cn(Cc2ccc(F)cc2)nn1`: 12.6% (inactive). Under `Cc1sc2ncn(CC(=O)NCCCC(=O)N3CCC4(CC3)OCCO4)c(=O)c2c1C` stands -1.4% (inactive); under `COc1ccc(C(=O)C2CCCN(C3CSCCSC3)C2)cc1OC` (stereo not drawn), 8.3% (inactive); under `Cc1nonc1OCCNCCNc1ccc([N+](=O)[O-])c2cccnc12`, 39% (inactive). Next, `O=C1/C(=C\c2ccc3c(c2)OCO3)N2CCC1CC2`: 5.7% (inactive); `CCN(CC)CC(O)c1ccc(C2CCCC2)cc1` (stereo not drawn): -5.5% (inactive); `O=C1/C(=C/c2cc3c(cc2Cl)OCO3)N2CCC1CC2`: 51% (active).

Consider `O=C1C(=O)c2ccccc2-c2ccccc21`, for which the inhibition is 1.8% (inactive). Under `O=C1C=Cc2ccccc2C1=O` stands 75.2% (active); under `O=C(N=Nc1c(O)[nH]c(=O)[nH]c1=O)C1COc2ccccc2O1` (stereo not drawn), 56.6% (active); under `O=c1[nH]c(=S)n(Cc2ccc(F)cc2)c(O)c1C=NCC1CCCO1` (stereo not drawn), 6.1% (inactive). For the compound `O=C(c1ccc2c(c1)OCO2)C1CCCN(CC2CCCCC2)C1` (stereo not drawn), the inhibition was 12.9% (inactive). For `CC(C)(C)NC(=O)NC(=O)CN1CC=C(c2ccccc2)CC1`, the inhibition is 7.7% (inactive). Next, `CCN(CCNc1ccc([N+](=O)[O-])c2cccnc12)S(=O)(=O)c1ccccc1`: 8.2% (inactive); `CC(O)CNc1ccc([N+](=O)[O-])c2cccnc12` (stereo not drawn): 52.2% (active). Under `NC(=O)c1ccc(N=Nc2c(O)[nH]c(=O)[nH]c2=O)cc1` stands 2.6% (inactive); under `C=CCn1c(O)c(C(CC)=Nc2ccccc2NC(C)=O)c(=O)[nH]c1=O`, 0.5% (inactive). With `O=[N+]([O-])c1ccc(NCCO)c2ncccc12`, the inhibition is 35.9% (inactive). Regarding `CCN(CCNc1ccc([N+](=O)[O-])c2cccnc12)S(=O)(=O)c1ccc(Cl)cc1`, the inhibition was 36.7% (inactive). Take `Cc1cc2c(C(C)C)c(O)c(O)c(C=O)c2c(O)c1-c1c(C)cc2c(C(C)C)c(O)c(O)c(C=O)c2c1O`: the inhibition was 51.4% (active). On to `CN1C(=O)C(=Cc2ccccc2OCc2ccccc2Cl)C(=O)N(C)C1=O`, for which the inhibition is -9.8% (inactive). For the compound `O=C1/C(=C\c2cc3c(cc2Cl)OCO3)N2CCC1CC2`, the inhibition was 57.2% (active).

For `O=C1NC(=O)C2(Cc3ccccc3N3CCCC32)C(=O)N1` (stereo not drawn), the inhibition was -47.2% (inactive). With `O=C1CN=C(c2ccc(F)cc2)c2oc3ccccc3c2N1`, the inhibition is -7.1% (inactive).

On to `CCC(CO)Nc1ccc([N+](=O)[O-])c2cccnc12` (stereo not drawn), for which the inhibition is 38.6% (inactive). On to `CCOC(=O)c1c(N)n(CCCOC(=O)c2ccco2)c2nc3ccccc3nc12`, for which the inhibition is 0.2% (inactive). As for `O=C(NCCCN1CCOCC1)C(Cl)(Cl)Cl`, the inhibition is -7.8% (inactive). Take `O=C(N=Nc1c(O)[nH]c(=O)[nH]c1=O)C1COc2cc3ccccc3cc2O1` (stereo not drawn): the inhibition is 51.7% (active). Turning to `O=C(c1ccccc1)c1ccc(N=Nc2c(O)[nH]c(=O)[nH]c2=O)cc1`, the inhibition was -8.7% (inactive). Consider `COCCNC(=O)c1c(NC(=O)c2ccc(Br)o2)n(Cc2ccccc2)c2nc3ccccc3nc12`, for which the inhibition is 46.5% (inactive).

On to `CCN(CC)c1ccc([N+](=O)[O-])c2cccnc12`, for which the inhibition was 67.2% (active). For `CCC(=O)N1c2ccc(S(=O)(=O)CCC(=O)N3CCC4(CC3)OCCO4)cc2CC1C` (stereo not drawn), the inhibition was -5.2% (inactive). Take `Cc1cc(C=O)c(C)n1CC1CCCO1` (stereo not drawn): the inhibition is -8.4% (inactive). As to `O=C1/C(=C\c2cc3c(cc2Br)OCO3)N2CCC1CC2`, the inhibition is 19.8% (inactive).

Consider `CCOC(=O)c1c(-n2c(C)cc(/C=C3\C(=O)NC(=O)N(C)C3=O)c2C)sc2c1CCCC2`, for which the inhibition is 12.7% (inactive). For the compound `CCCCn1c(NC(=O)c2ccc(Br)o2)c(C(=O)OCC)c2nc3ccccc3nc21`, the inhibition was 56.4% (active). Next, `CC(NC(=O)Oc1ccccc1)C(c1cccs1)N1CCOCC1` (stereo not drawn): 3% (inactive); `CCOP(=O)(OCC)C(c1ccccc1)N(C)C=O` (stereo not drawn): 1.8% (inactive). Take `CCn1nc(-c2ccccc2)nc2c(=O)n(C)c(=O)nc1-2`: the inhibition is 7.6% (inactive). Next, `CCOC(=O)c1c(C)n(Cc2ccccc2)c2ccc(O)cc12`: 40.8% (inactive). Next, `Cc1nonc1OCCNc1ccc([N+](=O)[O-])c2cccnc12`: 33.9% (inactive); `Cn1ncnc2c(=O)n(C)c(=O)nc1-2`: 61.6% (active); `NCCNc1ccc([N+](=O)[O-])c2cccnc12`: 51.1% (active). Turning to `CCOC(=O)C(NC(C)=O)C(OC(C)=O)c1cccc(N(CCCl)CCCl)c1` (stereo not drawn), the inhibition was -101% (inactive). As for `O=[N+]([O-])c1ccc(NCc2ccccc2)c2nonc12`, the inhibition was 43.9% (inactive). Under `O=c1[nH]c(O)c(N=Nc2ccc3c(c2)OCCO3)c(=O)[nH]1` stands 2.6% (inactive); under `OC1(c2cccnc2)CC2CCC(C1)N2Cc1nnnn1Cc1ccccc1` (stereo not drawn), -8.1% (inactive); under `COc1ccc(NC2(C#N)CCCCC2)cc1`, 52.7% (active). Under `CCOC(=O)c1c(NS(=O)(=O)c2ccccc2)n(CCCOC)c2nc3ccccc3nc12` stands 44.9% (inactive); under `COc1ccccc1NC1(C#N)CCCCC1`, 38.8% (inactive); under `Cc1ccc(-c2nn(Cc3ccccc3)cc2C=O)cc1`, 3.6% (inactive). For `O=C1/C(=C/c2cc([N+](=O)[O-])ccc2Cl)N2CCC1CC2`, the inhibition is -0.3% (inactive).
